Measurements published in article PMC5540273 (PLoS ONE, 2017).

tested on: T1, GCN2(Kin.Dom.2,S808G); settings: concentration: 1 μM,replicates: in singlicate; n = 1
T1 construct: gene EIF2AK4
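Note: KINOMEscan kinase panel screen.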

Which “%Inh” value does the source give for `CC(C)Nc1cc(-c2ccc3c(N)n[nH]c3c2)nc(N)n1` [GSK2221681] here?
Its value is 0%.

With `COc1ccc(C[C@@H](CN)NC(=O)c2cc(Br)c(-c3ccnc4[nH]ccc34)s2)cc1.Cl.Cl` [GSK1389063] as the compound, how does the “%Inh” value read?
The value was 40%.

`Cc1occc1-c1nc(N)c(OC[C@@H](N)Cc2c[nH]c3ccccc23)cc1-c1cc2c(C)n[nH]c2cn1` [GSK1660450] was tested. Which “%Inh” value did it give?
Its value is 0%.

With `Cc1ccc2c(-c3ccncc3)c(-c3ccc(F)cc3)nn2c1.Cl` [GW461484] as the compound, how does the “%Inh” value read?
Its value is 28%.

With `O=C(NCCCN1CCOC1=O)c1cnc(NCc2cc(Cl)ccc2Cl)nc1NC1CCCC1` as the compound, how does the “%Inh” value read?
The value was 29%.

Which “%Inh” value does the source give for `Cc1n[nH]c2ccc(-c3cc(OC[C@@H](N)Cc4ccccc4)cnc3-c3ccoc3)cc12.O=C(O)C(F)(F)F.O=C(O)C(F)(F)F` [GSK507358] here?
The value was 0%.

`Cc1cc2cn[nH]c2cc1-c1cccc2c(N)c(C(N)=O)nnc12` was tested. Which “%Inh” value did it give?
Its value is 0%.

How did the “%Inh” value turn out when `NC(=O)c1cc(-c2ccccc2)cc2c(C3CCNCC3)c[nH]c12` [GSK301362] was run?
Its value is 38%.

For `Cc1ccc(-n2nc(C(C)(C)C)cc2NC(=O)Nc2ccc(OCCN3CCOCC3)c3ccccc23)cc1` [GW839464], which “%Inh” value is on record?
The value was 0%.

`CC(C)N1C(=O)Cc2cc(Nc3ncc(C(F)(F)F)c(NCc4cccc(S(C)(=O)=O)c4)n3)ccc21` was tested. Which “%Inh” value did it give?
The value was 17%.

How did the “%Inh” value turn out when `O=C(NCCNc1ccnc(NCc2ccc(F)cc2)n1)c1cc2ccccc2s1` [GSK1379944] was run?
The value was 6%.

How did the “%Inh” value turn out when `CNC(=O)c1ccccc1Sc1ccc2c(/C=C/c3ccccn3)n[nH]c2c1` was run?
The value was 0%.

`Nc1nc(Nc2ccccc2)cc(-c2ccc3c(N)n[nH]c3c2)n1` [GSK2225749] was tested. Which “%Inh” value did it give?
The value was 0%.

How did the “%Inh” value turn out when `CCN(CC)CCCCNc1ncc2cc(-c3c(Cl)cccc3Cl)c(NC(=O)NC(C)(C)C)nc2n1` was run?
The value was 53%.

With `Cc1cc(C(=O)Nc2ccc(Oc3ccc4nc(NC(=O)C5CC5)cn4n3)cc2)nn1-c1ccccc1` as the compound, how does the “%Inh” value read?
The value was 0%.

With `CN(C)CC(O)COc1ccc(Nc2nccc(-c3cnn4nc(N5CCOCC5)ccc34)n2)cc1` (centres unmarked) [GW767488] as the compound, how does the “%Inh” value read?
Its value is 56%.

For `Cl.Cl.Nc1nc(-c2ccc3c(N)n[nH]c3c2)cc(N2CCCC(NC(=O)c3ccccc3)C2)n1` (centres unmarked) [GSK2286775], which “%Inh” value is on record?
Its value is 0%.

With `CN(C)CCOc1ccc(-c2cc(-c3c[nH]nc3-c3ccccn3)ccn2)cc1` [GW835314] as the compound, how does the “%Inh” value read?
Its value is 0%.

With `C[C@@H]1CCN(C(=O)CC#N)C[C@@H]1N(C)c1ncnc2[nH]ccc12` as the compound, how does the “%Inh” value read?
Its value is 0%.

`Cl.Cl.NC[C@H](CC1CCCCC1)NC(=O)c1cc(Br)c(-c2ccnc3[nH]ccc23)s1` [GSK1581427] was tested. Which “%Inh” value did it give?
The value was 0%.

Which “%Inh” value does the source give for `Cl.Cl.NC[C@H](Cc1ccc(C(F)(F)F)cc1)NC(=O)c1cc(Br)c(-c2ccnc3[nH]ccc23)s1` [GSK1487252] here?
Its value is 4%.

`Cl.Oc1cc(-c2nc(-c3ccccc3)[nH]c2-c2ccncc2)ccc1Cl` [SB-386023] was tested. Which “%Inh” value did it give?
Its value is 20%.

How did the “%Inh” value turn out when `C[C@H]1Oc2cc(cnc2N)-c2c(nn(C)c2C#N)CN(C)C(=O)c2ccc(F)cc21` was run?
Its value is 0%.

`C[C@@H](Oc1cc(-c2cnn(C3CCNCC3)c2)cnc1N)c1c(Cl)ccc(F)c1Cl` was tested. Which “%Inh” value did it give?
The value was 0%.

`CCn1c(-c2nonc2N)nc2c(C#CC(C)(C)O)nc(OCCN)cc21.Cl.Cl` [GSK902056] was tested. Which “%Inh” value did it give?
Its value is 9%.

Which “%Inh” value does the source give for `CCN(CC)CCOc1ccc(Nc2ncc3cc(-c4c(Cl)cccc4Cl)c(=O)n(C)c3n2)cc1` [SB-601273] here?
Its value is 100%.
